Screen size: about 340,000 compounds; about 280 (0.082%) were called active. Only a selection was taken, and actives are over-represented in it overall. A number with no mark means an inactive call.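 Rule for the calls: active = percent activation above the mean of all tested compounds plus 3 SD (cut at about 19% in these data); inactive = the rest.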

The target in the experiment is cAMP-dependent protein kinase type I-alpha regulatory subunit (Bos taurus) + cAMP-dependent protein kinase catalytic subunit beta (Mus musculus) (UniProt P00514+P68181). Briefly: compounds dissociating PKAc from R1A subunit – biochemical, fluorescence polarization, Cy5-IP20, bovine R1A, mouse PKAc, primary screen (AID 504707).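 Note: higher means more PKAc released from R1A so a rise in polarization.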 The note with it: PKA-R1A dissociation, at 11.4 µM, active compounds read high, scaled: DMSO 0%, 113 µM cGMP 100%. For orientation: Polarisation of emitted light reports the rotation of a fluorescent probe.
With `COc1ccc(Cl)cc1NC(=O)CN(C)C(=O)c1cn(-c2ccccc2)nc1-c1cccs1`, the activation is -7.71%. With `CC1(C)NC(=O)N(CC(=O)Nc2ccc(-c3ccccc3)cc2)C1=O`, the activation is -8.93%.

`COc1ccc(NC(=O)c2ccc(C#CC(C)(C)O)cc2)cc1`: the activation is 23.1% (active). As for `COc1ccc([C@H]2C[C@@H](n3cc(COC(=O)c4ccccc4)nn3)[C@H](O)CN2C(=O)c2cccs2)cc1`, the activation was -9.97%. As for `CCOc1cc(C(=O)Nc2ccc(S(=O)(=O)Nc3cnc4ccccc4n3)cc2)cc(OCC)c1OCC`, the activation is -1.58%. With `O=C(ON=C1CCN(S(=O)(=O)c2ccccc2)CC1)c1ccc(Cl)cc1`, the activation was 6.75%.

On to `O=C(CSc1ccc(Cl)cc1)NC1CC1`, for which the activation is -0.65%. The value for `O=[N+]([O-])c1ccc(C(S(=O)(=O)Cc2ccccc2)S(=O)(=O)Cc2ccccc2)cc1` was 4.44%.

For `NC(CSC(c1ccccc1)(c1ccccc1)c1ccc(-c2ccccc2)cc1)C(=O)O` (stereo not given), the activation is -6.56%. For `CC(C)N(C(=O)CSc1nnc(NC2CC2)s1)c1ccccc1`, the activation is -3.79%. For `O=C(NCCOc1ccccc1)c1ccccc1F`, the activation was -12.1%. On to `C[C@H](CO)N1C[C@H](C)[C@@H](CN(C)S(=O)(=O)c2ccc(Oc3ccccc3)cc2)OCc2cn(nn2)CCCC1=O`, for which the activation was 1.58%. The value for `CCCCCCNC(=O)O[C@]12C[C@@H](C(=O)OC)[C@@H](C(=O)OC)C[C@@]1(O)CN(S(=O)(=O)c1ccc(C)cc1)C2` was -13.7%; that for `O=C(O)C1=C(C(=O)O)C2CCC1C2` was 7.53%; that for `O=C1c2ccccc2-c2ccccc2NC1O` (stereo not given) was 10.3%. With `O=C(NN=Cc1ccc2c(c1)CCC2)c1ccccc1O`, the activation is 10.6%. `CC1=C(C(=O)Nc2cccc(C(=O)NCC(C)c3ccccc3)c2)SCCO1` (stereo not given): the activation is 9.58%. `Cc1ccc(-c2ccc(CN3C(C(C)C)C(=O)N(Cc4cn(CCC5OCCCO5)nn4)CCS3(=O)=O)cc2)cc1` (stereo not given): the activation was -3.03%. In the case of `CN(C)c1ccc(NC(=O)CSc2n[nH]c(-c3ccco3)n2)cc1`, the activation was 7.46%. For `Cc1ccc(S(=O)(=O)N2CCOCC2)cc1NC(=O)c1ccncc1`, the activation is -4.48%.
